# Measured values reported in PubChem BioAssay (NCATS).
# Records with an inconclusive call do not appear. Entries that show only a call come without a potency. Activity calls are given as the source filed them. Calls come from the whole dose curve; as a rule, active = well fitted cell-killing curve with a large enough effect; inconclusive = small, poorly fitted or top-dose-only effect; inactive = no such curve, though single readings can be large or run the other way.
# Assay: qHTS of pediatric cancer cell lines to identify multiple opportunities for drug repurposing: Primary screen for Rh30 cells (AID 1347107); note: nearly all actives have a fitted effect of over 75% in size
# Details: Rh30 rhabdomyosarcoma viability, CellTiter-Glo luminescence, 48 h; series mostly up to 46 µM
# Description: Drug repurposing or repositioning has been offered as a strategy for drug development in oncology programs. This approach has special potential for childhood cancers and other rare or orphan diseases, where the expected return on new drug development has been a disincentive to pharmaceuticals.
# In this project we exploit the poly-pharmacology of drugs to discover new indications via phenotypic screening of a panel of 19 well-characterized cell lines derived from solid tumors seen in children and adolescents. The goal is to identify approved drugs with previously unrecognized anticancer properties that has the potential to reveal new mechanisms and biological processes involved in carcinogenesis or drug resistance. We employed a titration-based paradigm (quantitative high-throughput screening or qHTS), where all compounds were tested at multiple concentrations for their effect on cell viability. Concentration-response curves (CRCs) were derived directly from the primary screen, and both potency and efficacy values were used to identify compounds with robust bioactivity profiles. We screened the NIH Chemical Genomics Center (NCGC) Pharmaceutical Collection (NPC) and Mechanism Interrogation Plate (MIPE) small molecule collections of approved and investigational compounds against these cell lines; and measured metabolically active cells after 48 hours of compound treatment as a proxy for cell viability.
# Assay Submitter: Nathalia J. Martinez, National Center for Advancing Translational Sciences, National Institutes of Health, Rockville, MD, USA; email: natalia.martinez@nih.gov
# [1] Shen, M et al. Quantitative high-throughput phenotypic screening of pediatric cancer cell lines identifies multiple opportunities for drug repurposing. Oncotarget 2017 Dec 19;9(4):4758-4772. PMID 29435139.
# The cells were obtained from University of North Carolina (UNC), Pediatric Preclinical Testing Program (PPT), and Coriell Institute (CI).
# qHTS cell viability assay:
# Cells were assayed in growth media at a density of 500-1,000 cells/well. Five microliters of cells were dispensed into 1,536-well, white, solid-bottom, TC-treated plates (Greiner Bio One) using a multidrop dispenser and incubated at 37 degrees C, 5% CO2, under a humidified atmosphere for 5 hours. Twenty-three nanoliters of compounds and controls (neutral control DMSO or positive control bortezomib at final concentration of 2.3 µM) were subsequently transferred by Kalypsys pintool. For primary screens, the MIPE collection was tested at 11-point dilutions (final concentrations range from 0.78 nM to 46 µM) and the NPC collection at 8-point dilutions (final concentrations range from 0.59 nM to 46 µM). Compounds tested in follow-up screens were assayed at 11-point dilutions. Cells were incubated for 48 hours, followed by addition of 3 µL of CellTiter-Glo (Promega). After a 15 min incubation at room temperature, samples were analyzed for luminescence intensity using a ViewLux High-throughput CCD imager equipped with clear filters.
# Potency is the fitted concentration of half-maximal effect.
row,Compound,Potency
1,O=S(=O)(O)C(F)(F)C(F)(F)C(F)(F)C(F)(F)C(F)(F)C(F)(F)C(F)(F)C(F)(F)F,inactive
2,Nc1ccc(Cl)cc1,inactive
3,O=C(O)C(Cl)Cl,inactive
4,CN[C@@H]1Cc2cccc3[nH]c(=O)n(c23)C1,inactive
5,CC(C)[C@]12O[C@@H]1[C@@H]1O[C@]13[C@]1(O[C@H]1C[C@@H]1C4=C(CC[C@@]13C)C(=O)OC4)[C@H]2O,inactive
6,CCOP(=O)(OCC)C(C)NC(=O)N(CCCl)N=O (stereo not given),inactive
7,CC[C@@H]1[C@@H](C)O[C@@](O)([C@@H](C)[C@H](O)[C@H](C)[C@H]2OC(=O)C=CC=C[C@@H](C)[C@@H]([C@@H](C)[C@@H](O)[C@H](C)[C@@]3(O)C[C@H](O[C@H]4C[C@H](O)[C@H](O)[C@H](C)O4)[C@H](CC)[C@@H](C)O3)OC(=O)C=CC=C[C@@H]2C)C[C@H]1O[C@H]1C[C@H](O)[C@H](O)[C@H](C)O1,935 nM (active)
8,CC(O)CN1CCN(CC(=O)[O-])CCN(CC(=O)[O-])CCN(CC(=O)[O-])CC1.[Gd+3] (stereo not given),inactive
9,CC(=Cc1csc(C)n1)[C@@H]1C[C@H]2O[C@@H]2CCC[C@H](C)[C@@H](O)[C@@H](C)C(=O)C(C)(C)[C@@H](O)CC(=O)O1,inactive
10,O=C(Nc1ccncc1)C(=O)c1cn(Cc2ccc(Cl)cc2)c2ccccc12,inactive
11,CC(C)NCC(O)c1ccc([N+](=O)[O-])cc1 (stereo not given),inactive
12,O=C1CCC[C@@H]2[C@H]3CCCN4CCC[C@@H](CN12)[C@@H]34,inactive
13,COc1cccc2c1[C@]13CCN(CC4CC4)[C@H](C2)[C@]1(OC)CCC(=O)C3,inactive
14,CCOCCOC(C)=O,inactive
15,CC[C@H]1C=CC=CC[C@@H](C)[C@H](O)[C@@](C)(O)C(=O)[C@@H](C)[C@H](O)[C@@H](C)C(=O)[C@@H](C)[C@H](O)[C@@H](C)C=CC(=O)O[C@@H]2[C@@H](C)[C@H](CC1)O[C@]1(CC[C@H](C)[C@H](C[C@@H](C)O)O1)[C@H]2C,inactive
16,CC(N[C@H]1C[C@H]1c1ccccc1)c1ccc2c(c1)OCCO2 (stereo not given in full),inactive
17,CC=C(C)C(=O)O[C@H]1C(C)=C2[C@@H]3OC(=O)[C@@](C)(O)[C@@]3(O)[C@@H](OC(=O)CCC)C[C@](C)(OC(C)=O)[C@@H]2[C@@H]1OC(=O)CCCCCCC,1320 nM (active)
18,CCOC(=O)Nc1ccc(NCc2ccc(F)cc2)cc1N,inactive
19,CC1=NN=C(c2ccc(N)cc2)c2cc3c(cc2C1)OCO3,inactive
20,COc1cc([C@@H]2c3cc4c(cc3[C@@H](O)C3COC(=O)C32)OCO4)cc(OC)c1O (stereo not given in full),inactive

row,Compound,Potency
1,C[C@@]12OC(=O)[C@]1([C@@H](O)[C@@H]1C=CCCC1)NC(=O)[C@H]2CCCl,5900 nM (active)
2,C=C1C[C@H]2[C@H]3CCC(=O)[C@@]3(C)CC[C@@H]2[C@@]2(C)C=CC(=O)C=C12,inactive
3,Cc1cc(O)ccc1Cl,inactive
4,O=S(=O)(c1ccc(Cl)cc1)c1ccc(Cl)cc1,inactive
5,C[C@]12COC(=O)C[C@@H]1CC[C@@H]1[C@H]2CC[C@@]2(C)[C@H]1CC[C@]2(C)O,inactive
6,CC(=O)Nc1ccc(OC[C@](C)(O)C(=O)Nc2ccc([N+](=O)[O-])c(C(F)(F)F)c2)cc1,inactive
7,CN(C)[C@@H]1C(=O)C(C(N)=O)=C(O)[C@@]2(O)C(=O)C3=C(O)c4c(O)cccc4[C@@](C)(O)[C@H]3[C@H](O)[C@@H]12,inactive
8,CS(=O)(=O)c1ccc(C(=O)C2C(=O)CCCC2=O)c([N+](=O)[O-])c1,inactive
9,C[C@]12CCC(=O)C(O)=C1CC[C@@H]1[C@H]3CCC(=O)[C@@]3(C)CC[C@@H]12,inactive
10,C[C@]12CC[C@H]3[C@@H](CCC4=CC(=O)CC[C@@]43C)[C@H]1CC[C@H]2OC(=O)CCC1CCCC1,inactive
11,C1CCC(NC2CCCCC2)CC1,inactive
12,O=S(=O)(F)Cc1ccccc1,inactive
13,Nc1ccc([N+](=O)[O-])cc1,inactive
14,COc1ccc(CC2NCCc3cc(OC)c(OC)cc32)cc1OC (stereo not given),inactive
15,CC(C)(C)C(O)C(Oc1ccc(Cl)cc1)n1cncn1 (stereo not given),inactive
16,CCCCC(CC)COC(=O)c1ccccc1C(=O)OCC(CC)CCCC (stereo not given),inactive
17,CN[C@@H](C)[C@H](O)c1ccccc1,inactive
18,CCCCCCCCc1ccc(O)cc1,inactive
19,c1cc2c(cc1[C@H]1OC[C@H]3[C@H]1CO[C@H]3c1ccc3c(c1)OCO3)OCO2,inactive
20,COC(C)(C)CCCC(C)C/C=C/C(C)=C/C(=O)OC(C)C (stereo not given),inactive
